According to PubChem BioAssay AID1159580 (chemical genetic matrix, 2015):
The campaign covered roughly 5,500 compounds. About 2,000 (36%) were called active. Inconclusive results (about 18%) are left out. Cut-off read from the data, not from the text of the source: active = normalized growth mostly below about 0.91 (no sharp cut-off); inconclusive = no clear call, values can overlap the other calls; inactive = mostly above about 0.92. This is one part of the list.

Assay: chemical genetic growth profiling, strain panel (AID 1159580);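 note: tested at 20 µM; growth read once vehicle control cultures reached saturation at 30 °C; 1 = growth at the plate median or of vehicle wells; lower values mean less growth of the strain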
Settings: growth OD

Measured: normalized growth

COc1ccc2c3c([nH]c2c1)C(C)=NCC3
inactive: S. cerevisiae deletion strains, locus YKL009W, strain mrt4, active compounds read low 1.02 | S. cerevisiae deletion strains, locus YKL068W, active compounds read low 0.999 | S. cerevisiae deletion strains, locus YKL085W, strain MDH1 (second series), active compounds read low 0.996 | S. cerevisiae deletion strains, locus YKL085W, strain MDH1, active compounds read low 0.996 | S. cerevisiae deletion strains, locus YKL160W, strain elf1, active compounds read low 1.01 | S. cerevisiae deletion strains, locus YKL190W, strain CNB1, active compounds read low 1.01 | S. cerevisiae deletion strains, locus YKR001C, strain vps1, active compounds read low 0.975 | S. cerevisiae deletion strains, locus YKR026C, strain gcn3, active compounds read low 1.01 | S. cerevisiae deletion strains, locus YKR091W, strain srl3, active compounds read low 0.999 | S. cerevisiae deletion strains, locus YLL001W, strain dnm1, active compounds read low 1.01 | S. cerevisiae deletion strains, locus YLL026W, active compounds read low 0.987 | S. cerevisiae deletion strains, locus YLL041C, strain sdh2, active compounds read low 1.01 | S. cerevisiae deletion strains, locus YLR027C, strain aat2, active compounds read low 1 | S. cerevisiae deletion strains, locus YLR039C, strain RIC1, active compounds read low 1.02 | S. cerevisiae deletion strains, locus YLR058C, strain SHM2, active compounds read low 1.01 | S. cerevisiae deletion strains, locus YLR102C, strain apc9, active compounds read low 0.987 | S. cerevisiae deletion strains, locus YLR113W, strain HOG1, active compounds read low 0.993 | S. cerevisiae deletion strains, locus YLR221C, strain rsa3, active compounds read low 1 | S. cerevisiae deletion strains, locus YLR258W, strain gsy2, active compounds read low 0.999 | S. cerevisiae deletion strains, locus YLR262C, strain YPT6 (second series), active compounds read low 0.983 | S. cerevisiae deletion strains, locus YLR262C, strain YPT6, active compounds read low 1.03 | S. cerevisiae deletion strains, locus YLR268W, strain sec22, active compounds read low 0.979 | S. cerevisiae deletion strains, locus YLR320W, strain mms22, active compounds read low 0.988 | S. cerevisiae deletion strains, locus YLR330W, strain CHS5, active compounds read low 1 | S. cerevisiae deletion strains, locus YLR342W, strain FKS1 (second series), active compounds read low 1.01 | S. cerevisiae deletion strains, locus YLR342W, strain FKS1, active compounds read low 0.972 | S. cerevisiae deletion strains, locus YLR357W, strain rsc2, active compounds read low 0.991 | S. cerevisiae deletion strains, locus YLR370C, strain arc18, active compounds read low 1 | S. cerevisiae deletion strains, locus YLR371W, strain rom2, active compounds read low 0.976 | S. cerevisiae deletion strains, locus YLR384C, strain iki3, active compounds read low 1 | S. cerevisiae deletion strains, locus YLR418C, strain cdc73, active compounds read low 0.98 | S. cerevisiae deletion strains, locus YML016C, strain PPZ1, active compounds read low 1 | S. cerevisiae deletion strains, locus YML032C, strain rad52, active compounds read low 0.993 | S. cerevisiae deletion strains, locus YML120C, strain ndi1, active compounds read low 0.986 | S. cerevisiae deletion strains, locus YML124C, strain tub3, active compounds read low 0.987 | S. cerevisiae deletion strains, locus YMR058W, strain fet3, active compounds read low 1.02 | S. cerevisiae deletion strains, locus YMR078C, strain ctf18, active compounds read low 0.996 | S. cerevisiae deletion strains, locus YMR125W, strain sto1, active compounds read low 1 | S. cerevisiae deletion strains, locus YMR129W, active compounds read low 0.981 | S. cerevisiae deletion strains, locus YMR205C, strain PFK2, active compounds read low 1.01 | S. cerevisiae deletion strains, locus YMR223W, strain ubp8, active compounds read low 0.99 | S. cerevisiae deletion strains, locus YMR231W, strain pep5, active compounds read low 0.999 | S. cerevisiae deletion strains, locus YMR263W, strain SAP30, active compounds read low 1.01 | S. cerevisiae deletion strains, locus YMR307W, strain GAS1, active compounds read low 1.04 | S. cerevisiae deletion strains, locus YNL067W, strain RPL9B, active compounds read low 0.999 | S. cerevisiae deletion strains, locus YNL071W, strain lat1, active compounds read low 1 | S. cerevisiae deletion strains, locus YNL128W, strain TEP1, active compounds read low 1.01 | S. cerevisiae deletion strains, locus YNL153C, strain GIM3, active compounds read low 0.997 | S. cerevisiae deletion strains, locus YNL183C, strain NPR1, active compounds read low 0.934 | S. cerevisiae deletion strains, locus YNL209W, strain ssb2, active compounds read low 1 | S. cerevisiae deletion strains, locus YNL233W, strain BNI4, active compounds read low 0.999 | S. cerevisiae deletion strains, locus YNL248C, strain rpa49, active compounds read low 1 | S. cerevisiae deletion strains, locus YNL250W, strain rad50, active compounds read low 0.983 | S. cerevisiae deletion strains, locus YNL271C, strain bni1, active compounds read low 0.984 | S. cerevisiae deletion strains, locus YNL298W, strain CLA4, active compounds read low 0.971 | S. cerevisiae deletion strains, locus YNL307C, strain MCK1, active compounds read low 0.987 | S. cerevisiae deletion strains, locus YNL322C, strain KRE1 (second series), active compounds read low 1 | S. cerevisiae deletion strains, locus YNL322C, strain KRE1, active compounds read low 1.01 | S. cerevisiae deletion strains, locus YNR049C, strain mso1, active compounds read low 0.999 | S. cerevisiae deletion strains, locus YNR052C, strain pop2, active compounds read low 0.989 | S. cerevisiae deletion strains, locus YOL006C, strain TOP1, active compounds read low 1.02 | S. cerevisiae deletion strains, locus YOL012C, strain htz1 0.706 | S. cerevisiae deletion strains, locus YOL147C, strain pex11, active compounds read low 0.99 | S. cerevisiae deletion strains, locus YOR001W, strain rrp6, active compounds read low 1.01 | S. cerevisiae deletion strains, locus YOR061W, strain CKA2, active compounds read low 1 | S. cerevisiae deletion strains, locus YOR069W, strain VPS5, active compounds read low 1.01 | S. cerevisiae deletion strains, locus YOR070C, strain gyp1, active compounds read low 0.991 | S. cerevisiae deletion strains, locus YOR080W, strain dia2, active compounds read low 0.997 | S. cerevisiae deletion strains, locus YOR083W, strain WHI5, active compounds read low 0.991 | S. cerevisiae deletion strains, locus YOR106W, strain vam3, active compounds read low 1.01 | S. cerevisiae deletion strains, locus YOR136W, strain idh2, active compounds read low 0.983 | S. cerevisiae deletion strains, locus YOR144C, strain elg1, active compounds read low 0.983 | S. cerevisiae deletion strains, locus YOR184W, strain ser1, active compounds read low 0.994 | S. cerevisiae deletion strains, locus YOR231W, strain MKK1, active compounds read low 0.987 | S. cerevisiae deletion strains, locus YOR265W, strain rbl2, active compounds read low 1 | S. cerevisiae deletion strains, locus YOR270C, strain vph1, active compounds read low 0.997 | S. cerevisiae deletion strains, locus YOR290C, strain snf2, active compounds read low 1.01 | S. cerevisiae deletion strains, locus YOR316C, strain cot1, active compounds read low 0.987 | S. cerevisiae deletion strains, locus YPL051W, strain arl3, active compounds read low 0.999 | S. cerevisiae deletion strains, locus YPL055C, strain LGE1, active compounds read low 1.03 | S. cerevisiae deletion strains, locus YPL078C, strain atp4, active compounds read low 1 | S. cerevisiae deletion strains, locus YPL106C, strain sse1, active compounds read low 0.991 | S. cerevisiae deletion strains, locus YPL240C, strain hsp82, active compounds read low 0.996 | S. cerevisiae deletion strains, locus YPL241C, strain CIN2, active compounds read low 1 | S. cerevisiae deletion strains, locus YPL256C, strain CLN2, active compounds read low 0.976 | S. cerevisiae deletion strains, locus YPR119W, strain clb2, active compounds read low 0.995 | S. cerevisiae deletion strains, locus YPR141C, strain kar3, active compounds read low 0.984 | S. cerevisiae deletion strains, locus YPR163C, strain tif3, active compounds read low 0.99 | S. cerevisiae deletion strains, locus YPR167C, strain met16, active compounds read low 0.991 | S. cerevisiae deletion strains, strain wtn01, active compounds read low 0.977 | S. cerevisiae strains, strain wild type, active compounds read low 1.01
